The source of these data is PubChem BioAssay (NCI).

The structures appear in SMILES notation. This is part of a sample that, as a whole, favours compounds with a hit. Of some 83,000 tested, about 20% had one in any assay.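 Testing used 96-well plates and a 48-hour single-concentration exposure. Example: -40 means 40% of the starting cells died.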 Values without a mark were called inactive. The source made the active and inactive calls. How the source made its calls: active means growth percent below 10; inactive means the rest.

Some test systems named below: SK-MEL-2 melanoma; EKVX NSCLC; SN12C renal; UO-31 renal; TK-10 renal; ACHN renal; CAKI-1 renal; A498 renal; CCRF-CEM leukemia; MOLT-4 leukemia; SR leukemia; RPMI-8226 leukemia; OVCAR-8 ovarian; OVCAR-5 ovarian; OVCAR-4 ovarian; SK-OV-3 ovarian; IGROV1 ovarian; OVCAR-3 ovarian; HS 578T breast; NCI/ADR-RES ovarian.
Common to all, as to assay: NCI-60 one-dose screen, 48 h (100 = growth as untreated, 0 = no growth, -100 = all killed)
Common to all, as to settings: 10 µM unless noted

For `CN1CCN(Cc2ccc(NC(=O)c3cncc(C#Cc4c(N)ncc5ccccc45)c3)cc2C(F)(F)F)CC1`, the growth in the assay with SK-MEL-2 melanoma is -79.2% (active); in the assay on EKVX NSCLC, -34.8% (active); in the assay on SN12C renal, -97.4% (active); in the assay on UO-31 renal, -78.8% (active); in the assay with TK-10 renal, -97.6% (active); in the assay on ACHN renal it was -91.5% (active). In addition, the growth with CAKI-1 renal is -66.2% (active); with A498 renal, -63.2% (active); in the assay on CCRF-CEM leukemia, -7.03% (active); in the assay with MOLT-4 leukemia it was -41.3% (active); in the assay with SR leukemia, -42.6% (active); in the assay on RPMI-8226 leukemia, -38% (active). The growth with OVCAR-8 ovarian is -62.3% (active); in the assay with OVCAR-5 ovarian, -22.2% (active); in the assay on OVCAR-4 ovarian it was -55.1% (active); with SK-OV-3 ovarian it was 8.37% (active); in the assay on IGROV1 ovarian, -62% (active); in the assay with OVCAR-3 ovarian, -78.4% (active). Further, the results for the growth in the assay on HS 578T breast and in the assay on NCI/ADR-RES ovarian were -31.5% (active) and -24.5% (active), respectively.
For `CCN1C(=O)N(CC)C2C1NN=c1s/c(=C3\C(=O)N(C)c4ccccc43)c(=O)n12` (stereo not given), the growth in the assay on SK-MEL-2 melanoma is 60.3%; in the assay with EKVX NSCLC, 57.8%; in the assay on SN12C renal, 36.9%; in the assay on UO-31 renal, 43.6%; in the assay on TK-10 renal, 69.8%; in the assay on ACHN renal it was 40.9%. The growth with CAKI-1 renal is 42.2%; in the assay with A498 renal, -26.9% (active); in the assay with CCRF-CEM leukemia it was 30.8%; in the assay with MOLT-4 leukemia, 45.1%; in the assay with SR leukemia it was 19.3%; in the assay on RPMI-8226 leukemia, 62.1%. The growth is 37.6% in the assay on OVCAR-8 ovarian; 48.9% with OVCAR-5 ovarian; 52% in the assay with OVCAR-4 ovarian; 72.5% in the assay with SK-OV-3 ovarian; 37.4% with IGROV1 ovarian; -14.1% (active) with OVCAR-3 ovarian. Further, the growth in the assay on HS 578T breast is 14.2%; in the assay with NCI/ADR-RES ovarian it was 9.37% (active).
Consider `CC/C(=C(/c1ccc(Cl)cc1)c1ccc(OCCN(CC)CC)cc1)c1ccc(OC)cc1`, for which the growth with SK-MEL-2 melanoma is 89.5%; in the assay on EKVX NSCLC, 62.2%; with SN12C renal, 67.5%; in the assay with UO-31 renal, 67.5%; in the assay on TK-10 renal it was 64.9%; in the assay on ACHN renal it was 79.4%. Moreover, the growth in the assay on CAKI-1 renal is 77%; in the assay on A498 renal it was 104%; in the assay with CCRF-CEM leukemia it was 24.3%; in the assay on MOLT-4 leukemia it was 19.7%; in the assay on SR leukemia, -26% (active); in the assay on RPMI-8226 leukemia, -21.4% (active). For the same compound, the growth with OVCAR-8 ovarian was 60.4%; with OVCAR-5 ovarian, 61.5%; with OVCAR-4 ovarian it was 70%; with SK-OV-3 ovarian, 89.8%; with IGROV1 ovarian, 60.4%; in the assay on OVCAR-3 ovarian it was 65.8%. Besides, the growth is 81.5% in the assay on HS 578T breast and 69.7% in the assay on NCI/ADR-RES ovarian.
Take `O=C(NCCN1CCOCC1)c1cncnc1Nc1ccc2c(ccn2Cc2ccccn2)c1`: the growth was 110% in the assay on SK-MEL-2 melanoma; 104% with EKVX NSCLC; 93.7% in the assay with SN12C renal; 88.5% with UO-31 renal; 98.7% in the assay with TK-10 renal; 107% in the assay on ACHN renal. The growth was 92.4% in the assay with CAKI-1 renal; 101% with A498 renal; 121% with CCRF-CEM leukemia; 104% in the assay on MOLT-4 leukemia; 111% with SR leukemia; 106% in the assay with RPMI-8226 leukemia. Further, the growth in the assay on OVCAR-8 ovarian is 102%; in the assay on OVCAR-5 ovarian, 100%; in the assay with OVCAR-4 ovarian it was 106%; in the assay on SK-OV-3 ovarian, 95.4%; in the assay with IGROV1 ovarian, 106%; in the assay with OVCAR-3 ovarian it was 113%. In addition, the values for the growth in the assay on HS 578T breast and in the assay on NCI/ADR-RES ovarian were 103% and 104%, respectively.
Take `CCOC(=O)c1cc(C(=O)c2cc(OC)cc(OC)c2)n2ncccc12`: the growth in the assay with SK-MEL-2 melanoma was 19.3%; in the assay with EKVX NSCLC, 49.7%; in the assay with SN12C renal it was 44.8%; in the assay with UO-31 renal, 47.8%; in the assay on TK-10 renal, 63.9%; in the assay with ACHN renal, 53.2%. Moreover, the growth in the assay on CAKI-1 renal is 34.1%; in the assay with A498 renal, -3.04% (active); in the assay with CCRF-CEM leukemia, 24%; in the assay with MOLT-4 leukemia it was 32.6%; in the assay on SR leukemia, 32.3%; with RPMI-8226 leukemia it was 28.9%. In addition, the growth is 38.2% in the assay with OVCAR-8 ovarian; 92.2% in the assay on OVCAR-5 ovarian; 71.4% with OVCAR-4 ovarian; 19.6% in the assay on SK-OV-3 ovarian; 56.4% in the assay on IGROV1 ovarian; 0.928% (active) with OVCAR-3 ovarian. Besides, the growth was 31.5% with HS 578T breast and 7.11% (active) in the assay with NCI/ADR-RES ovarian.
For `COc1cccc(C2C3=C(COC3=O)N(CCO)c3cc4c(cc32)OCCO4)c1` (stereo not given), the growth in the assay on SK-MEL-2 melanoma is 78.1%; in the assay on EKVX NSCLC it was 39.7%; in the assay on SN12C renal, 31%; in the assay on UO-31 renal it was 75%; in the assay on TK-10 renal, 66.9%; in the assay with ACHN renal it was 24.8%. Also, the growth with CAKI-1 renal was 41.6%; in the assay with A498 renal, -21.8% (active); in the assay with CCRF-CEM leukemia, 11.5%; in the assay on MOLT-4 leukemia, 11.8%; with SR leukemia it was 9.73% (active); in the assay with RPMI-8226 leukemia, 25.4%. Further, the growth with OVCAR-8 ovarian was 27.7%; in the assay on OVCAR-5 ovarian it was 29.8%; with OVCAR-4 ovarian, 24.2%; in the assay on SK-OV-3 ovarian it was 22.6%; with IGROV1 ovarian, 13.8%; in the assay on OVCAR-3 ovarian, -59.7% (active). The growth was -5.22% (active) in the assay on HS 578T breast and -35.1% (active) in the assay on NCI/ADR-RES ovarian.
For `CCOc1ccc(N2C(=O)CCSC2=S)cc1`, the growth was 102% in the assay on SK-MEL-2 melanoma; 95.5% in the assay with EKVX NSCLC; 101% in the assay on SN12C renal; 85.5% with UO-31 renal; 96.3% with TK-10 renal; 101% with ACHN renal. The growth in the assay on CAKI-1 renal is 96.4%; in the assay on A498 renal, 102%; in the assay on CCRF-CEM leukemia, 108%; with MOLT-4 leukemia it was 104%; with SR leukemia it was 116%; in the assay on RPMI-8226 leukemia it was 104%. Moreover, the growth in the assay with OVCAR-8 ovarian is 104%; in the assay on OVCAR-5 ovarian, 107%; in the assay on OVCAR-4 ovarian, 109%; in the assay on SK-OV-3 ovarian, 101%; with IGROV1 ovarian, 99.1%; in the assay on OVCAR-3 ovarian, 114%. The growth with HS 578T breast and in the assay with NCI/ADR-RES ovarian was 105% each time.
